From paper PMC6212790, “How bacterial xenogeneic silencer rok distinguishes foreign from self DNA in its resident genome”
Over roughly 33,000 sequences, “e-score” has its median near -0.038; the highest 2% begin near 0.33. The full list was thinned out, with the highest values kept by preference.

These sequences were tested against T1, GST-Rok-C97-191 (Bacillus subtilis subsp. subtilis str. …, UniProt O34857 97-191) (assay: protein binding microarray; Rok is a gene silencer of Bacillus subtilis; high values mean tight binding). Conditions: protein: recombinant; tags: GST (pTH5325, pDEST15-Magic modified); dsDNA, one strand shown.
T1 sequence: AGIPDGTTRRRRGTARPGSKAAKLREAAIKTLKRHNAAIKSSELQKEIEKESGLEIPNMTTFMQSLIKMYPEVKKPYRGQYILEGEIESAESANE
Summary of the method: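 Each has a 25-mer constant primer and a 35-mer variable part from a de Bruijn sequence of order 10, covering every non-palindromic 8-mer at least 32 times (palindromic 16). Preference for each 8-mer is given as a rank-based, unitless enrichment score (E-score). Its range runs from 0.5 (most favored) to −0.5 (most disfavored).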

Row | Sequence | binding signal [E-score]
1 | ACCTCTCG | 0.00338
2 | CTACTTAA | 0.387
3 | CGCTTCAC | -0.177
4 | CCATGCTA | 0.153
5 | ACGAACTA | 0.311
6 | AGTAGCAA | 0.277
7 | GGCATACC | 0.00482
8 | GACTACTC | 0.127
9 | AACCCCTG | -0.151
10 | CACTTATA | 0.281
11 | GAAGCTGA | 0.014
12 | CCTATGTA | 0.302
13 | GTAAACGA | -0.119
14 | ACCAGTAG | 0.259
15 | GCAGAAAC | -0.0283
16 | AACTTCTA | 0.246
17 | AATGTAGA | 0.359
18 | CTAAGCGA | -0.171
19 | AGGTAGAT | 0.36
20 | CATTAACC | -0.0128
21 | CGTTGGAG | -0.19
22 | TCTACCCA | 0.234
23 | AATAGTGT | 0.242
24 | CGAGTAGC | -0.0476
25 | AGTAGGTG | 0.127

Row | Sequence | binding signal [E-score]
26 | ATATATAC | 0.367
27 | TATGACGA | 0.0683
28 | AAAACTGT | 0.0809
29 | AGAAATTA | 0.344
30 | GACAAGTA | 0.226
31 | TAAATGTA | 0.399
32 | TGGAGCCA | -0.182
33 | AACGTCGC | 0.0434
34 | ACTATTCT | 0.217
35 | CGGTAGTC | 0.174
36 | GCTAATAA | 0.212
37 | AACAAGTA | 0.371
38 | GAATGTAC | 0.304
39 | CACATGTA | 0.162
40 | AGCCTTAT | -0.11
41 | ATCTAAAC | 0.0603
42 | CCTCGCTC | -0.125
43 | AACTAGTG | 0.376
44 | ATATCTAC | 0.377
45 | GCGGACGA | -0.188
46 | CTGTGAGA | -0.127
47 | CAGCCCAG | -0.136
48 | ACTACGCA | -0.0187
49 | GCGGGGAA | -0.189
50 | ATATTTGC | 0.295

Row | Sequence | binding signal [E-score]
51 | AAACTTCA | 0.0505
52 | AGCATAAA | 0.179
53 | GGTAGTGA | 0.144
54 | TACTAGTA | 0.433
55 | AAGTAGAG | 0.0923
56 | AGTAATCG | 0.0918
57 | ATGTATAC | 0.308
58 | AAACTAGA | 0.354
59 | AATACACA | 0.173
60 | CTAAACGA | -0.0375
61 | GTTGTATA | 0.351
62 | CCTAGTAA | 0.145
63 | ATATTCTC | 0.327
64 | CTTTACTC | -0.199
65 | ACCTAGAA | 0.142
66 | AGCTTTCG | -0.16
67 | GAATAATA | 0.349
68 | CCTATTCG | -0.0809
69 | AACTGCTA | 0.0364
70 | GTCTACCA | 0.15
71 | ATTCAATG | -0.0215
72 | GCAATCCC | -0.104
73 | AACTATAA | 0.309
74 | AATTGGTC | -0.0353
75 | TTCTACAA | 0.362

Row | Sequence | binding signal [E-score]
76 | AAATTTTA | 0.374
77 | GGTAGATA | 0.432
78 | ATTAGGGC | -0.073
79 | CAGCAGGA | -0.178
80 | CACTACTG | 0.0489
81 | AATGTATA | 0.35
82 | GGTTATAA | 0.0781
83 | ATTGACCG | -0.00184
84 | GGTAATTA | 0.395
85 | GTTCAACA | 0.0437
86 | TACACATA | 0.203
87 | GGTATCTA | 0.23
88 | ATAGTATA | 0.334
89 | ACTAACTA | 0.367
90 | AGCGCTCA | 0.00935
91 | ATAGTTTA | 0.354
92 | GCTAGCCA | 0.153
93 | ACTAGAAA | 0.4
94 | AAATACGT | 0.343
95 | ACTACTAA | 0.379
96 | GTTCTACA | 0.247
97 | ACAATATG | 0.146
98 | CTATAAAC | 0.291
99 | ACTAAGGA | 0.268
100 | CTAGTATC | 0.111

Row | Sequence | binding signal [E-score]
101 | CGACCAGC | -0.129
102 | GCATAACC | 0.0668
103 | GCCATTTA | -0.19
104 | GTAGTAAA | 0.338
105 | AACATCTA | 0.165
106 | AAAACAAC | 0.116
107 | ACTAGTTG | 0.313
108 | GGGTAGAA | 0.384
109 | AAAGTACA | 0.366
110 | AGTACTAA | 0.277
111 | ATTTATGG | 0.174
112 | ATAGGGAC | -0.176
113 | GATAACGA | 0.0698
114 | AGTCGAGC | -0.0631
115 | ACAAATAC | 0.266
116 | GATAGATA | 0.347
117 | CCTACTAC | 0.343
118 | CTAACTAA | 0.288
119 | AAATACCA | 0.286
120 | GAACCGAA | 0.00912
121 | AACAATGA | 0.0026
122 | CTGTCCAA | -0.154
123 | ATGATAGG | 0.0735
124 | TATATGGA | 0.343
125 | ATATGTTC | 0.238

Row | Sequence | binding signal [E-score]
126 | AAATTTCT | 0.203
127 | ACGCTAAG | 0.0377
128 | AGTGCCGC | -0.0284
129 | CACTACCG | 0.065
130 | CGCAAAGA | -0.193
131 | GAACGTTA | 0.178
132 | AAAGATTA | 0.212
133 | TCCTACCA | 0.273
134 | CATGTACA | 0.317
135 | GATTACAA | 0.134
136 | CGAATATA | 0.245
137 | CTTATACA | 0.263
138 | CAGGCGCC | -0.149
139 | GATGGCGA | 0.0644
140 | GTGCGGGA | -0.196
141 | TAGGTAGA | 0.386
142 | AGTAAATG | 0.205
143 | AAATTAAA | 0.205
144 | ACATGTAC | 0.331
145 | ATAGTTAG | 0.35
146 | CTACTAGC | 0.256
147 | CTCGCATC | -0.126
148 | CAGAAACG | -0.0943
149 | GATTTCAA | 0.0221
150 | AAATAGAC | 0.0478

Row | Sequence | binding signal [E-score]
151 | GATATACA | 0.175
152 | ACTATTAG | 0.263
153 | CTATATCC | 0.17
154 | AACCAGCA | 0.0878
155 | CTCCTTGA | -0.109
156 | ATATATAG | 0.379
157 | ATACTAAT | 0.321
158 | AATAGTTC | 0.343
159 | CTACCTAA | 0.174
160 | GAGGAAAA | -0.0709
161 | GCCCATTA | -0.125
162 | CTTAACTA | 0.273
163 | CTAGTAGA | 0.382
164 | TAGACCCA | 0.00211
165 | ACTAGTAC | 0.393
166 | GGTTTGGA | -0.0233
167 | ATTACTAG | 0.392
168 | CTCTATTA | 0.246
169 | AAGATAAC | 0.131
170 | CATTGTGA | -0.101
171 | CTAGCTAC | 0.163
172 | CCATATAG | 0.129
173 | ACGAGCAG | -0.19
